# Laboratory results published in PubChem BioAssay AID2401 (Southern Research Specialized Biocontainment Screening …, 2010).
# Among all 2,200 compounds or so, about 530 (24%) were called active.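 Rule for the calls: active = inhibition above a set limit at one or more concentrations of the dose series; inactive = inhibition under that limit at every dose.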 The list is a sample of the results. Entries with a potency or affinity are not part of this list.
# Assay: S. Typhimurium nonspecific reporter signal inhibition – Salmonella Typhimurium, GFP fluorescence, counter-screen for PhoP regulon inhibitor project, dose response (AID 2401);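 note: S. typhimurium with Mg-insensitive nmpC-GFP reporter grown at 10 µM Mg2+; drop in reporter fluorescence reflects general culture growth inhibition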
# Details: 4 h; series mostly up to 150 µM
row,SMILES,outcome
1,O=C(CSc1nnnn1-c1ccccc1)CC(=O)Nc1ccc(Cl)cc1,inactive
2,CCn1cc(C(=O)O)c(=O)c2cc(F)c(N3CCN(C(=S)NC(=O)c4ccccc4Cl)CC3)cc21,inactive
3,CCOC(=O)CSc1n[nH]c(NC(=O)c2cccc(C)c2)n1,inactive
4,Cc1cccc(C(=O)NC(=S)Nc2ccc(N3CCOCC3)cc2)c1,inactive
5,CCCS(=O)(=O)N1CCCC(C(=O)N2CCN(c3ccccn3)CC2)C1 (stereo not given),inactive
6,COc1cc(NC(=O)CSc2nnnn2Cc2ccc3c(c2)OCO3)cc(OC)c1,inactive
7,Cc1cccc(-n2ncc3c(NCc4ccc5c(c4)OCO5)ncnc32)c1,inactive
8,O=C1Nc2ccccc2C(O)(C(=O)N2CCCCC2)N1c1ccccc1 (stereo not given),inactive
9,Cc1cccnc1N(C(=O)Nc1ccccc1)C1=NCC(C)(C)S1,inactive
10,Cc1nn(-c2ncc(C(F)(F)F)cc2Cl)c(=O)n1-c1cccc(Cl)c1,inactive
11,CCCc1ccc(C(=O)CCC(=O)O)cc1,inactive
12,COc1ccc(OC)c(C(C(=O)NCc2ccco2)N(C(=O)Cn2nnc3ccccc32)C(C)C)c1 (stereo not given),inactive
13,COc1ccc(C2C=C(c3ccc(Cl)cc3)Nc3nc(NC(C)=O)nn32)cc1 (stereo not given),inactive
14,C=CCn1c(C)cc(C(=O)CSc2nc(N)cc(N)n2)c1C,inactive
15,Cc1ccc(C(C(=O)NCc2ccco2)N(CCc2ccccc2)C(=O)Cn2nnc3ccccc32)o1 (stereo not given),inactive
16,CCn1cc(C(=O)O)c(=O)c2cc(F)c(N3CCN(S(=O)(=O)c4ccc(NC(C)=O)cc4)CC3)cc21,inactive
17,CCCOc1ccc(C(=O)CCC(=O)OCC(=O)N2CC(=O)Nc3ccccc32)cc1,inactive
18,O=C(CN1CCC(NC(=O)c2cccc(F)c2)CC1)NCc1ccccc1F,inactive
19,CCCOc1ccc(C(=O)N2CCCC2C(=O)O)cc1 (stereo not given),inactive
20,COc1cccc(C2C3=C(Nc4[nH]n(-c5ccccc5)c(=O)c42)c2ccccc2C3=O)c1 (stereo not given),inactive
21,COC(=O)c1sc2ccccc2c1-n1cccc1C(=O)C(=O)Nc1ccc(Cl)cc1,inactive
22,COc1cccc(-n2c(SCC(=O)Nc3ccc4c(c3)CCC4)nc3ccccc3c2=O)c1,inactive
23,CCOC(=O)C(NC(=O)c1cccc(Cl)c1)(OCc1ccccc1)C(F)(F)F (stereo not given),inactive
24,COc1ccccc1CC1(C)NC(=O)N(CC(=O)N2CC(C)OC(C)C2)C1=O (stereo not given),inactive

row,SMILES,outcome
1,Cn1c(NCc2cccs2)nc2ccccc21,inactive
2,COc1ccc(OC)c(S(=O)(=O)N(C)CC(=O)N2CCc3ccccc3C2)c1,inactive
3,CCCC(=O)c1c[nH]c(C(=O)NCCCN2CCOCC2)c1,inactive
4,O=S(=O)(Nc1ccc2ccccc2c1)c1ccccc1,inactive
5,COc1ccc(N2CCN(C(=O)Nc3ccc(S(=O)(=O)N(C)C)cc3)CC2)cc1,inactive
6,CCc1nc2ccccc2c2nc3ccccc3n12,inactive
7,COC(=O)C1C(=O)C=C(N2CCOCC2)CC1(C)C (stereo not given),inactive
8,COC(=O)c1ccc2c(=O)n(CCN3CCOCC3)c(SCC(=O)C(C)(C)C)nc2c1,inactive
9,CN(C)C(=O)c1cn(N(C)c2ncc(C(F)(F)F)cc2Cl)c(=O)c2ccccc12,inactive
10,Cc1nc2ccccc2n1CC(=O)NCc1ccccc1,inactive
11,CCOc1ccc(N/C=C/C(=O)c2ccc(OC)cc2)c([N+](=O)[O-])c1,inactive
12,O=C(/C=C/c1ccco1)NC(=S)Nc1ccc(N2CCCC2)cc1,inactive
13,O=C1CSC(=S)N1c1ccc(F)cc1,inactive
14,O=C1N=c2ccccc2=C1c1[nH]c(=S)[nH]c1O,inactive
15,Cc1ccccc1-n1nc(-c2ccc(N)cc2)cc1N,inactive
16,CC(=O)N(Cc1ccc(Cl)cc1)c1cnccn1,inactive
17,NCCCC[C@H]1CN=C(N)N1CCC12CC3CC(CC(C3)C1)C2,inactive
18,CCN(c1ccc(OCC(=O)OCC(=O)Nc2ccc(F)c(F)c2F)cc1)S(=O)(=O)c1ccccc1,inactive
19,COc1ccc2nc(SCC(=O)N(C)C3CCCCC3)c(C#N)cc2c1,inactive
20,CC1CCC(NC(=O)C2c3ccccc3C(=O)N2Cc2cccs2)CC1 (stereo not given),inactive
21,Cc1ccc(Nc2nc(CSc3nnc(-c4ccc(F)cc4)n3C)cs2)cc1,inactive
22,CCOc1ccc(NC(=O)Nc2cccs2)cc1,inactive
23,CC(=O)c1sc(NC(=O)COc2ccc([N+](=O)[O-])cc2)nc1C,inactive
24,CCOC(=O)C1=C(C)NC(=O)NC1c1ccsc1 (stereo not given),inactive

row,SMILES,outcome
1,O=C1c2ccccc2C(=O)N1c1cccc(-c2csc(Nc3ccc4c(c3)OCO4)n2)c1,inactive
2,COC(=O)Cn1cc(C(=O)c2ccco2)c2ccccc21,inactive
3,COC(=O)c1sccc1NC(=O)c1csc2c1CCCC2,inactive
4,COCCNC(=O)CSCc1c(F)cccc1Cl,inactive
5,Cn1ncc(Br)c1C(=O)NCc1cccs1,inactive
6,CCOC(=O)c1cnc(SCC(=O)Nc2ccc(N3CCOCC3)c(Cl)c2)nc1N,inactive
7,CCOC(=O)N1CCC(NC(=O)CCC(=O)c2ccccc2)CC1,inactive
8,CNC(=O)c1ccc(-c2ccc(F)cc2)s1,inactive
9,CCCCOC(=O)CSc1nc2c(c(=O)[nH]c(=O)n2C)n1C/C=C(\C)Cl,inactive
10,CCCN(CCC)CCCNS(=O)(=O)c1ccc2c(c1)oc(=O)n2C,inactive
11,O=C1c2[nH]nc(-c3ccccc3O)c2C(c2ccc(F)cc2)N1Cc1ccco1 (stereo not given),inactive
12,COc1ccc(NC(=O)CSc2nnc(-c3cccs3)n2Cc2ccco2)cc1OC,inactive
13,COc1ccc(OC)c(C2C=C(C34CC5CC(CC(C5)C3)C4)NC(=S)N2)c1 (stereo not given),inactive
14,CCn1c(Cc2ccccc2)nnc1SCC(=O)Nc1ccc(S(N)(=O)=O)cc1,inactive
15,Cc1cc(C)nc(/N=C(\N)Nc2ccc(SC(F)F)cc2)n1,inactive
16,CCCc1[nH][nH]c(=O)c1C(c1ccc(Br)cc1)C(C#N)C#N (stereo not given),inactive
17,Cc1[nH][nH]c(=O)c1C(c1ccc(O)c([N+](=O)[O-])c1)c1c(C)[nH][nH]c1=O,inactive
18,CN(CCC(=O)Nc1ccc(Br)cc1)Cc1ccccc1,inactive
19,CCCc1nc2c(o1)CC(CC(C)SCC)CC2=O (stereo not given),inactive
20,O=C(Nc1ccc(Cl)cc1)N1CC=CCC1,inactive
21,C/C(=N/NC(=O)Cc1cccn1C)c1ccccc1,inactive
22,Nc1ccc2nc(SCC(=O)Nc3ccc(N4CCOCC4)c(Cl)c3)sc2c1,inactive
